PGC1a acetyl inh: inhibitors of PGC1a acetylation signal, primary screen, cell-based, U2OS, AlphaScreen, inhibitor mode. AlphaScreen anti-acetyl-lysine; with virally co-expressed GCN5 acetyltransferase. AID 651687, 2012. 350,000 tested, 0.17% active. inhibition, % at 15.6 µM;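 active means every replicate shows inhibition of at least 40%; inconclusive means mean inhibition at least 40% but some replicate below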;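 further: 0% = neutral control wells and 100% = positive control wells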
HIV Env fusion: inhibitors of HIV-1 Env-driven cell-cell fusion, primary screen, HeLa-JRFL effector, CEM21 target cells, luciferase; inhibition, % at 12.3 µM; 360,000 tested, 1.1% active; AID 651610, 2012;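 active means mean replicate inhibition score of at least 50 and every replicate individually at or above 50; inconclusive means only one of the two criteria met; inactive means mean below 50 and not all replicates reaching 50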;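 further: 0% = plate neutral controls and 100% = maraviroc near 300 nM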
CFTR F508del cor: F508del CFTR correction, initial screen, CFBE line, single point. CFBE cells, YFP halide quenching; stimulated with forskolin plus potentiator P3; % fluorescence drop versus neutral controls. activity (quench increase), % at 7.58 µM. 350,000 tested, 0.36% active. AID 720511, 2013;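 active means mean added fluorescence quench of at least 8% versus neutral control, with both replicates also reaching 8%; inconclusive means only one of the mean or replicate conditions met; inactive means mean below 8% and not both replicates reaching 8%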;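 further: cells transiently co-express mutant CFTR-F508del with the halide-sensitive YFP; corrector assay measuring rescue of mutant channel to the surface after 24 h compound exposure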
INS-1E GSIS act: GLuc luminescence reporter in INS-1E cells, primary screen for activators of glucose-dependent secretion of insulin; INS-1E GLuc reporter insulin secretion, 2-3 h; activation, % at 16.6 µM; 370,000 tested, 0.61% active;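 active means lowest replicate activation of at least 40%, so every replicate reaches that level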;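 further: 0% = median of neutral control wells and 100% = median of IBMX positive control wells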
EWS-Fli block: EWS/Fli-driven NR0B1 reporter inhibitors, primary screen, A673 cells, NR0B1 luciferase, luminescence, MLPCN library. viability-normalised. inhibition, % at 12.6 µM. 350,000 tested, 0.67% active;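 active means mean inhibition of at least 50% after viability correction, with every replicate also passing that limit; inconclusive means mean reaches 50% but only one of two replicates passes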;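 further: firefly luciferase signal divided by Alamar Blue viability fluorescence both relative to DMSO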
PAX8 reporter: inhibitors of PAX8-driven TPO luciferase reporter, primary screen, RMG-I cells, single concentration; inhibition, % at 12.6 µM; SteadyGlo, 24 h; 360,000 tested, 1.2% active; AID 652154, 2013;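 active means mean replicate inhibition at least 60% with every replicate also reaching 60%; inconclusive means only one of the two criteria is met; inactive means mean below 60% and not all replicates reaching 60%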;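 further: luciferase light reporting Pax8 driven TPO promoter activity; plate controls were median of neutral control wells for no effect and mitoxantrone controls for full effect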
Active calls of the source: *; u = inconclusive; x = no result shown; [ ] = another dose, or the depositor's remark. In the library only some 2.7% were active in any assay of this set; here they are far more common.

SMILES | PGC1a acetyl inh | HIV Env fusion | CFTR F508del cor | INS-1E GSIS act | EWS-Fli block | PAX8 reporter
C[C@@H]1CN([C@H](C)CO)C(=O)c2cccc(NC(=O)c3nc4ccccc4s3)c2O[C@H]1CN(C)C(=O)Nc1ccc(C(F)(F)F)cc1 | 6.6 | x | -1.3 | -12.4 | -7.4 | x
C#CCN(C[C@@H]1[C@@H](OC(=O)NCc2ccc(OC)c(OC)c2)[C@@H](OC(=O)NCc2ccc(OC)c(OC)c2)CN(C(=O)OC(C)C)N1C(=O)OC(C)C)S(=O)(=O)c1ccc(C)cc1 | -8.3 | -76.0 | -2.9 | -12.2 | 5.8 | -6.5
COc1cc(OCC(=O)NC(C)C)cc2c1C(=O)O[C@@H](C)CCCC(=O)CCCCC2 | -5.4 | 72.7* | -1.5 | -1.1 | 8.9 | -10.5
CO[C@H]1CN(C)C(=O)c2ccc(NS(C)(=O)=O)cc2OC[C@@H](C)N(Cc2cncnc2)C[C@H]1C | -0.4 | -0.8[16.7 µM] | -1.5 | 1.9 | -0.7 | x
CC(C)(C)n1nnnc1C(c1ccc(F)cc1)N(Cc1ccc(F)cc1)Cc1ccco1 (configuration not stated) | -48.3 | 124.2* | x | x | x | 33.2
C[C@H](CO)N1C[C@H](C)[C@H](CN(C)Cc2ccc(C(=O)O)cc2)OCCCC[C@H](C)Oc2ccc(NC(=O)CCCN(C)C)cc2C1=O | 2.1 | -12.4[16.7 µM] | 0.1 | 26.6 | -2.4 | -10.9
CNC(=O)C[C@H]1CC[C@H]2[C@@H](COC[C@@H](O)CN2C(=O)c2ccc3c(c2)OCO3)O1 | -0.2 | x | 1.3 | 22.1 | x | x
Cc1ccc(-c2nc(N)n(C(=O)c3cccnc3)n2)cc1 | 9.5 | -17.6 | x | x | x | x
CCOCc1c(C(=O)NC2=Nc3ccccc3NC(CC)=C2C(=O)OCC)oc2ccccc12 | -9.7 | 21.1 | 1.1 | -35.2 | -8.3 | 79.6*
Cc1ccc(C(O)(c2ccccc2)c2ccccc2C(C)N(C)C)c(C)c1 (configuration not stated) | x | 79.1* | x | 2.0 | x | x
O=C(N/N=C/c1cccc([N+](=O)[O-])c1O)c1cccs1 | x | -3.9 | x | -3.6 | 69.0* | 15.5
Cc1cccc(C(C)C)c1NC(=O)c1ccc(CN(c2ccccc2)S(=O)(=O)c2ccccc2)cc1 | 5.0 | 59.9* | x | -21.7 | x | -9.6
C[C@@H]1CN([C@H](C)CO)C(=O)CCCn2cc(nn2)CO[C@H]1CN(C)C(=O)Nc1ccc(-c2cccs2)cc1 | -8.4 | x | 1.6 | -1.5 | -6.9 | 81.7*
CC(C)CN(C[C@@H]1N[C@@H](CO)[C@@H]1c1ccccc1)C(=O)CN(C)C | -4.3 | x | 2.0 | -1.6 | 1.7 | -4.7
Cc1ccc2nc(SCC(=O)Nc3ccc(F)cc3)nc(=O)n2c1 | 76.3* | -0.4 | -1.8 | 8.6 | -1.0 | -13.5
Cc1ccc(S(=O)(=O)Nc2ccc3c(c2)CC(=O)N([C@H](C)CO)C[C@H](C)[C@H](CN(C)Cc2ccc(Oc4ccccc4)cc2)O3)cc1 | 0.5 | -42.9[16.7 µM] | 0.4 | 0.5 | -6.6 | -11.1
COc1ccccc1-c1ccc2c(c1)[C@H]1[C@H](CCN1S(=O)(=O)c1ccccc1F)[C@H](CO)N2 | -10.2 | x | 2.4 | 8.4 | 6.3 | 81.1*
CCOC(=O)c1[nH]cnc1C(=O)NC(C)C | 9.2 | x | x | 41.4* | x | x
CC(=O)NC(c1ccc(C(C)C)cc1)c1ccc2cccnc2c1O (configuration not stated) | x | -6.8 | 8.9* | -22.6 | 42.8 | 94.9*
CO[C@@H]1CN(C)C(=O)c2cc(NC(=O)NC3CCCCC3)ccc2OC[C@@H](C)N(C)C[C@H]1C | 13.3 | 7.8[16.7 µM] | -1.7 | 11.1 | 4.1 | -1.2
COc1ccc(CN2[C@@H](CO)[C@@H]3c4ccccc4NC[C@@H]32)cc1 | 4.3 | x | -0.8 | 6.7 | -2.0 | 19.7
O=C(Nc1cccc(S(=O)(=O)N2CCOCC2)c1)[C@@H]1CCCN1S(=O)(=O)c1ccc(Cl)cc1 | x | 61.8* | x | -15.7 | x | -19.9
COc1cccc(NC2c3ccccc3C(=O)N2Cc2ccccc2Cl)c1 (configuration not stated) | 0.5 | 35.7 | 1.0 | -2.1 | 5.2 | 1.7
COc1cc(C(=O)OCc2cc(=O)oc3c(C)c(C)ccc23)ccc1OC(F)F | -4.9 | 19.8 | -2.6 | 2.1 | 17.3 | 3.1
C[C@@H]1CCCCO[C@@H](CN(C)S(=O)(=O)c2ccc(F)cc2)[C@H](C)CN([C@@H](C)CO)C(=O)c2cc(NC(=O)Nc3ccc(F)cc3)ccc2O1 | -5.6 | -21.0[16.7 µM] | -2.6 | -16.6 | -2.6 | 37.6
SMILES | PGC1a acetyl inh | HIV Env fusion | CFTR F508del cor | INS-1E GSIS act | EWS-Fli block | PAX8 reporter
CCCCC(=O)NC(c1ccc(C(C)C)cc1)c1ccc2cccnc2c1O (configuration not stated) | x | -91.2 | -5.0 | -3.7 | 43.1 | 84.8*
COc1ccc(-n2nc(C#N)c(Cl)cc2=O)cc1 | 89.9* | -209.8 | -10.9 | 6.1 | 52.5* | 105.2*
O=[N+]([O-])c1cc(S(=O)(=O)N2CCCC2)ccc1N/N=C/c1cccs1 | 10.4 | 11.8 | x | 47.9* | x | -3.3
COc1ccccc1C#Cc1ccc([C@H]2[C@@H](CO)N3CCCCN(C(=O)C4CC4)C[C@H]23)cc1 | -27.2 | x | -1.2 | x | 2.4 | 16.2
CCCCC1(COC(=O)CCC(=O)O)C(=O)N(c2ccccc2)N(c2ccccc2)C1=O | -10.9 | x | 1.1 | 17.8 | -11.5 | 1.4
CCOc1cccc(-c2csc(C3COc4ccccc4O3)n2)c1 (configuration not stated) | x | -7.6 | x | 126.3* | x | -128.1
COc1cccc(C(Nc2ccccc2)c2ccc3ccc(C)nc3c2O)c1 (configuration not stated) | x | -9.9 | -0.3 | x | -5.0 | 66.3*
CCOc1cc(/C=N/NC(=O)N/N=C/c2ccc(O)c(OCC)c2)ccc1O | x | -392.5 | 10.8* | 4.7 | -16.1 | 19.2
CC1C/C(=N\NC(=O)c2ccc(NS(=O)(=O)c3ccc(Br)cc3)cc2)CC(C)(C)C1 (configuration not stated) | x | -11.6 | x | x | 9.0 | 86.2*
COc1cc(/C=C/C(O)=C/C(=O)/C=C/c2ccc(O)cc2)ccc1O | -16.8 | -7.7 | -0.8 | -16.9 | 20.4 | 62.9*
S=C(Nc1ccccc1)N1CCCCCC1 | x | -68.1 | x | x | x | -16.2
CC(C)(C)c1ccc(Cn2nnc3c(=O)[nH]c(C4CCCN(C(=O)Cc5cccs5)C4)nc32)cc1 (configuration not stated) | -5.5 | 63.4* | x | -36.0 | x | x
c1ccc(CNCCCNCCCCNCCCNCc2ccccc2)cc1 | -35.9 | -10.5 | 2.4 | 1.2 | 5.1 | 86.0*
FC(F)(F)c1nc2ccccc2n2c(-c3ccc(Cl)cc3Cl)nnc12 | -4.9 | x | x | x | x | x
CC(NNC(=S)N1CCCCCC1)c1ccc2ccccc2n1 (configuration not stated) | x | 68.8* | -4.3 | -9.9 | 3.3 | 81.3*
COc1ccc(C(=O)COC(=O)CCS(=O)(=O)c2ccc(C)cc2)c(OC)c1 | x | x | -3.0 | 8.5 | 0.2 | 4.0

Bioassay records deposited in PubChem BioAssay by Broad Institute.
